Screening data deposited in PubChem BioAssay by National Center for Advancing Translational Sciences (NCATS).
BAZ2B block: BAZ2B (human) inhibition; 360,000 compounds, 4.4% hits; Q9UIF8; Potency, µM (highest dose often 114 µM), for the others: top-dose activity change, negative = inhibition, most hits filed as inhibitors; AlphaScreen BAZ2B-H3K14Ac peptide displacement; AID 504333; further: on the % scale 0 is the no-effect control and ±100 the full control effect; nearly all actives have a fitted effect of over 60% in size
Target sequence (Q9UIF8 whole entry, looked up): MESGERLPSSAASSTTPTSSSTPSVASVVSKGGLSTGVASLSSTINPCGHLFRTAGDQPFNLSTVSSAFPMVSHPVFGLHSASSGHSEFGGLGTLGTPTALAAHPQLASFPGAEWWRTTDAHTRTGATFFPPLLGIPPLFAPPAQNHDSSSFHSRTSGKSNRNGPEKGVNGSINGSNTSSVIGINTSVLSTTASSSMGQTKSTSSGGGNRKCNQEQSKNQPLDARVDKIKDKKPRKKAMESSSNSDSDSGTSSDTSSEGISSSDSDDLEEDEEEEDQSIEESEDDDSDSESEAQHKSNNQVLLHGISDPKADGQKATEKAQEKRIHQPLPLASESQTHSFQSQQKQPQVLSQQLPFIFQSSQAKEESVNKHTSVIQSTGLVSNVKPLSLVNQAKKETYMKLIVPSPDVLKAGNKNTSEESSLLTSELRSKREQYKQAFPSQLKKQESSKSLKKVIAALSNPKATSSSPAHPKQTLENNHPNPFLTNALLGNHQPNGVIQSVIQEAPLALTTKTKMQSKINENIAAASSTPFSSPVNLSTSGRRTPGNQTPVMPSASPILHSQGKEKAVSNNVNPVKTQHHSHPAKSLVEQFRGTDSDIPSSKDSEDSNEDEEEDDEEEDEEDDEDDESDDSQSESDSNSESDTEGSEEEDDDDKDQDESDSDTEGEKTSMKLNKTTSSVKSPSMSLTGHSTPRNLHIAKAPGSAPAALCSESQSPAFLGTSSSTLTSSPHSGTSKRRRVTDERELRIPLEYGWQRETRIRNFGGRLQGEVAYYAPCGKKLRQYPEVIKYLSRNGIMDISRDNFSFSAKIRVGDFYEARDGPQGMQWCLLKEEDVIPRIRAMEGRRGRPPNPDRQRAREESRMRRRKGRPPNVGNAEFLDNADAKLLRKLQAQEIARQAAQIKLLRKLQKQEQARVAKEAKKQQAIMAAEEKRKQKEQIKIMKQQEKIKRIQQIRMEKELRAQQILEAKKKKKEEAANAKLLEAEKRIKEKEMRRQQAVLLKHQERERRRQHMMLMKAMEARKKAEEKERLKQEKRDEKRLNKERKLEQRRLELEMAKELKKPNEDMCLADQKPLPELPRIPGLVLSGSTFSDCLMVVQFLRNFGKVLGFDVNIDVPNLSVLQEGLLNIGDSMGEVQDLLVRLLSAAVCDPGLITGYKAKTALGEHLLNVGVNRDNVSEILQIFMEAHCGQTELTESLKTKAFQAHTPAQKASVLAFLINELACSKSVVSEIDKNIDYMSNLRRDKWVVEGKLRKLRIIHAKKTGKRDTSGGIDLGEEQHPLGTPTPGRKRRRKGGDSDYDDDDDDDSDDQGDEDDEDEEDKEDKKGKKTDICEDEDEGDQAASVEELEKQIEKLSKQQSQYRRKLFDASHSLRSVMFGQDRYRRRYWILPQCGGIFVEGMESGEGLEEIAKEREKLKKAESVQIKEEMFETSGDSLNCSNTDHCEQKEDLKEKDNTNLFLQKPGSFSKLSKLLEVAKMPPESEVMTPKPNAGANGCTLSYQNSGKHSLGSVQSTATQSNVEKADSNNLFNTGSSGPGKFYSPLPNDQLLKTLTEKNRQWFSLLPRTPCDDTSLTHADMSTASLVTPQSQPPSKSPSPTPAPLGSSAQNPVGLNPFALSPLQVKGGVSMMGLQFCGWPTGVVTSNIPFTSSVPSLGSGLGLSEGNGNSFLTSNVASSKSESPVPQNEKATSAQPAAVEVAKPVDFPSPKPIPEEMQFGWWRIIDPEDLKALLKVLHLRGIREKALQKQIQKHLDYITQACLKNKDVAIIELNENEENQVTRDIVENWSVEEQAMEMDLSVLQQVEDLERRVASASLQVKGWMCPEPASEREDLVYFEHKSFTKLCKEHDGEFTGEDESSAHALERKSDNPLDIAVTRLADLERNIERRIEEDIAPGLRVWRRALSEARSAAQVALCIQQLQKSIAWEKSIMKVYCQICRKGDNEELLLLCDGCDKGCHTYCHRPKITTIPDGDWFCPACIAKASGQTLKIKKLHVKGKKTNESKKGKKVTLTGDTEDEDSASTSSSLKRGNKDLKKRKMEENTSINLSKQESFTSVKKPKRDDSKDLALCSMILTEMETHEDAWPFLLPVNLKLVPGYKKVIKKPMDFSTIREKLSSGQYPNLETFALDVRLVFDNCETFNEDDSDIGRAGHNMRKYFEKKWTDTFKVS
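Multi-concentration screen (max 110 uM) measuring displacement of acetylated histone H3 peptide from BAZ2B by AlphaScreen, using 50 nM protein, 50 nM peptide and 10 ug/mL streptavidin donor plus Ni-chelate acceptor beads.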
G9a inh: blocks human histone lysine methyltransferase G9a | G9a H3K9 monomethylation, AlphaScreen, 2 h | Q96KQ7 | Potency, µM (top dose mostly 102 µM), without a hit: at the highest dose activity, negative = inhibition, most hits filed as inhibitors | AID 504332 | 350,000 compounds, 8.8% hits; further: on the % scale 0 is the no-effect control and ±100 the full control effect; nearly all actives have a fitted effect of over 75% in size
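AlphaScreen detection with an anti-monomethyl H3K9 antibody quantified product after a 2 h room-temperature reaction containing 500 nM biotinylated H3K9 peptide, 20 µM SAM and 20 nM enzyme, which had been preincubated 15 min with compound.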
JMJD2A Tudor inh: JMJD2A Tudor domain (human) inhibition; AlphaScreen JMJD2A-Tudor / H3K4me3 peptide binding; AID 504339; 390,000 compounds, 4.4% hits; Potency, µM (highest dose often 114 µM), inactives show at the top dose activity change, negative = inhibition, actives largely listed as inhibitors; further: on the % scale 0 is the no-effect control and ±100 the full control effect; nearly all actives have a fitted effect of over 50% in size
Sfp inh: blocks B. subtilis Sfp PPTase activity | Q9F4F7 | Biochemical Sfp PPTase activity, qHTS | Potency, µM, inactives show largest response in the series, negative = inhibition, actives largely listed as inhibitors | 310,000 compounds, 3.5% hits;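 further: the enzyme is Sfp with the accession as filed and its product quenches rhodamine fluorescence; 0% = enzyme reaction without inhibitor and -100% = no enzyme wells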
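Step 1, compound plus 15 nM Sfp-PPTase, 15 min, room temperature. Step 2, add rhodamine-CoA (5 uM) and BHQ-2-YbbR (12.5 uM). Step 3, read 525/598 nm fluorescence at 0 and 30 min.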
HP1b chromo inh: HP1-beta chromodomain-methylated histone interaction inhibition; P83916; AlphaScreen HP1-beta / biotin-H3K9me3 peptide binding; Potency, µM (top dose mostly 114 µM), for the others: top-dose activity change, negative = inhibition, most hits filed as inhibitors; 390,000 compounds, 0.56% hits; AID 540317; further: nearly all actives have a fitted effect of over 70% in size
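Compound inhibition of the preformed complex between 50 nM HP1-beta and 50 nM biotinylated H3K9me3 peptide was read by AlphaScreen. Buffer was PBS pH 7.4 with 0.01% Tween-20. Incubations ran 30 min at room temperature, with 10 ug/mL donor/acceptor beads.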
L3MBTL1 block: inhibitors of human L3MBTL1. Q9Y468. AlphaScreen L3MBTL1–H3K9me1 peptide binding. Potency, µM (top dose mostly 57.1 µM), for inactives: top-dose activity, negative = inhibition, actives largely listed as inhibitors. 230,000 compounds, 0.66% hits; further: on the % scale 0 is the no-effect control and ±100 the full control effect; nearly all actives have a fitted effect of over 60% in size
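AlphaScreen proximity signal between nickel-chelate acceptor and streptavidin donor beads (final 10 ug/mL) reports binding of 50 nM L3MBTL1 to 75 nM biotin-H3 K9me1 peptide; complex incubated with compounds 30 min at room temperature; cefsulodin titration as control.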
* hit, by the source's call; ? = inconclusive; . = no result given; ! = a repeat was not active; [ ] = remark or other dose. In the library only some 12% were active in any assay of this set; here they are far more common. The call rests on the fitted dose curve; in most records, active means well fitted curve in the direction sought with a large enough effect; inconclusive means small, poorly fitted or top-dose-only effect, or another doubt; inactive means no such curve, though single readings can be large; an effect the other way counts as inactive or inconclusive. Potency means the concentration at half of the fitted maximal effect.

SMILES	BAZ2B block	G9a inh	JMJD2A Tudor inh	Sfp inh	HP1b chromo inh	L3MBTL1 block
Cn1c(C(C#N)C2=C(Cl)C(=O)N(c3ccccc3)C2=O)nc2ccccc21 (centres undefined)	8.9µM*	14µM*	.	?	.	?
CCOC(=O)c1ccc(NC(=O)CSc2nnc(CCc3ccc(C)o3)n2-c2ccccc2)cc1	-29%	45µM*	-17%	16µM*	12%	-11%
Cc1cc(-c2nn3c(-c4ccccc4)nnc3s2)c2ccccc2n1	2%	2.2µM*	-28%	?	-23%	8%
C=C(C)CC(Nc1ccc(OC)cc1)c1ccco1 (centres undefined)	50µM*	?	3%	14%	38%	-13%
COc1ccc(C2CC(=O)c3c(O)cc(O)cc3O2)c(CC=C(C)C)c1OC (centres undefined)	.	.	-31%	.	38%	.
Nc1sc2c(c1C(=O)c1ccc(Cl)cc1)CCCC2	.	.	.	10%	.	.
C[C@](N)(COP(=O)(O)O)C(=O)O	.	.	.	-30%	.	.
CCOc1cc(-c2nc(C)c(C(C)=O)n2O)ccc1OCC(=O)Nc1ccc(F)cc1	-4%	50µM*	-13%	-3%	25%	17%
CCCCn1c(O)c(N=NC(=O)c2ccccc2NS(=O)(=O)c2cccs2)c2ccccc21	-32%	-4%[59 µM]	-27%	-7%	31%	-14%
Nc1nnc(-c2cccc([N+](=O)[O-])c2)s1	5%	0%	-1%[57.1 µM]	16%	43%	15%
CC1=CC(C)(C)n2c(O)c(N=N)c3c(C)c(C)cc1c32	35µM*	-10%[12.7 µM]	?	-3%	?	-17%
CCNc1ccc(-c2nc(-c3ccccn3)no2)cc1[N+](=O)[O-]	3%	-24%[59 µM]	-1%	.	37%	.
Cc1cccn2c(=O)c3cc(C(=O)NCc4ccco4)c(=N)n(CCc4ccccc4)c3nc12	-9%	-13%[59 µM]	?	89µM*	36%	.
COc1ccc(NC(=O)c2c(NC(=O)c3ccc(Br)cc3)sc3c2CCCC3)cc1	2%	?	1%	.	38%	.
COc1cccc(CN(C)C(=O)c2cc(-c3ccc(OC)c(OC)c3)nc3ccccc23)c1	-9%	.	-10%	2%	43%	.
Nc1ccccc1O	-23%	-2%[0.501 µM]	-19%	.	2%	-20%
CC(=NNC(=S)N1CCC1)c1ccccn1	.	.	20µM*	.	15%	.
NC(=O)CSc1nnc(-c2ccccn2)n1N	22µM*	-7%	71µM*	-6%	30%	.
O=C1c2ccccc2C(=O)N1CCSc1ncn[nH]1	49%	-9%[59 µM]	-2%	-8%	42%	39%
CN(CC(=O)Nc1ccc(Cl)c(C(F)(F)F)c1)C(=O)c1cn2ccccc2n1	?	35µM*	-13%	.	16%	-1%
COc1ccc(C(CNC(=O)c2cccc(NC(=O)c3cccs3)c2)N2CCCC2)cc1 (centres undefined)	2%	-24%[59 µM]	-21%	.	14%	-2%
O=C(Nc1cccc(F)c1)N1CC2(CCN(S(=O)(=O)c3ccccc3)CC2)C1	.	2%[12.7 µM]	.	9%	.	.
Cc1ccc(-c2nn(-c3ccccc3)cc2C(=O)O)o1	?	4.5µM*	.	-101%	.	2.8µM*
O=C1/C(=C\c2ccc(Cl)c(Cl)c2)CN(C(=O)CCN2CCOCC2)C/C1=C/c1ccc(Cl)c(Cl)c1	.	.	35µM*	.	-33%	.
NNC(=O)C(=O)Nc1ccc(O)cc1	-3%	16µM*	4%	7%	26%	-17%
SMILES	BAZ2B block	G9a inh	JMJD2A Tudor inh	Sfp inh	HP1b chromo inh	L3MBTL1 block
Cc1ccc(S(=O)(=O)NCc2nc(-c3cccc(C)c3)no2)cc1	-2%	-17%[59 µM]	-1%	.	35%	.
COc1cc2ncnc(NCc3ccco3)c2cc1OC	-35%	?	-26%	-2%	20%	-5%
CC1CCN(CCCNC(=O)CN2C(=O)CSc3ccc(S(=O)(=O)N4CCC(C)CC4)cc32)CC1	-7%	4%[59 µM]	56µM*!	10%	?	.
Cc1ccc(/C=C/C(=O)Nc2nnc(C)s2)o1	1%	-8%[59 µM]	-4%	-10%	13%	-12%
COC(=O)CNC(=O)C1Nc2ccccc2C2C=CCC12 (centres undefined)	.	.	56µM*	.	-14%	.
Cc1ccc(NC(=O)CC(=O)Nc2ccc(C)cc2C)c(C)c1	3%	5%	-3%	2%	51%	.
Cc1ccc(C(=O)c2oc3ccc(Cl)cc3c2NC(=O)CN2CCN(C)CC2)cc1	25µM*	79µM*	?	-28%	-9%[57 µM]	.
CCCCC1=CC2=C(c3ccco3)C(=O)C(C)(OC(=O)c3cccs3)C(=O)C2=CO1 (centres undefined)	.	.	.	-17%	.	.
CCN(CC)S(=O)(=O)c1ccc(C(=O)/C=C/c2ccc(-c3ccc([N+](=O)[O-])cc3)o2)cc1	-26%	?	-6%	79µM*	27%	.
C[C@H]1Cc2c(-c3ccccc3)nc3c(c2CO1)CN(S(=O)(=O)c1ccc(C#N)cc1)CC3	.	.	.	1%	.	.
N#C/C(=C\c1ccccc1OCc1ccc(C(=O)O)cc1)C(=O)Nc1ccc(O)cc1	-33%	50µM*	-11%[11.4 µM]	-13%	?	.
CN1/C(=C\C(=O)Nc2ccc(Cl)cc2)C(C)(C)c2ccccc21	-32%	?	-33%	9%	19%	-12%
CC(C)CCNC(=O)NC(=O)CSc1ccc(S(=O)(=O)N2CCOCC2)cn1	-5%	1.6µM*	-16%	.	-10%	-3%
COc1ccc2oc(C(=O)NCc3cc(OC)c(OC)cc3OC)c(C)c2c1	?	?	35µM*	-8%	?	.
Cn1nc(C(F)(F)F)c(C#N)c1N1CCN(c2ccccn2)CC1	1%	9%	50µM*	-9%	-3%	-7%
